Drawing on PubChem BioAssay, this text covers viability decrease for 16 molecules.

Values without a mark were called inactive. The source made the active and inactive calls.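 How the source made its calls: active means compounds lowering colon cancer cell viability after pretreatment blocking the GSK3B kinase; inactive means the rest.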

This test in a line: growth inhibition of GSK3B-pretreated HCT116 cells – cell-based, CellTiter-Glo, 0.2 to 20 µM (AID 1117336). Conditions: HCT116 viability after GSK3B inhibitor, at 20 µM, stronger effect = higher value. In general terms: In ATP-based viability assays light output follows the ATP content of the culture.
As to `COCCCOc1ccnc(CS(=O)c2nc3ccccc3[nH]2)c1C` (stereo unspecified), the viability decrease is 32.7%.
In the case of `N=c1nc(N2CCCCC2)cc(N)n1O` it was 3.1%; in that of `Cc1ccc(-n2nc(C(C)(C)C)cc2NC(=O)Nc2ccc(OCCN3CCOCC3)c3ccccc23)cc1`, 73% (active).
In the case of `CC(C)CCCC(C)NCCC(C)C` (stereo unspecified) it was -5.2%; in that of `CC(C)NCC(O)COc1cccc2[nH]ccc12` (stereo unspecified), 17.5%; in that of `COc1ccccc1N1CCN(CCCCNC(=O)c2ccc(-c3ccc(C(C)=O)cc3)cc2)CC1`, 55.6% (active).
In the case of `CCn1cc(C(=O)O)c(=O)c2ccc(C)nc21` it was 10.1%.
As for `CN(C)C(=O)C(CCN1CCC(O)(c2ccc(Cl)cc2)CC1)(c1ccccc1)c1ccccc1`, the viability decrease is 64.9% (active).
In the case of `Cc1cc(NS(=O)(=O)c2ccc(N)cc2)no1` it was 1.7%; in that of `CC(C)(C)NC(=O)[C@@H]1C[C@@H]2CCCC[C@H]2CN1C[C@@H](O)[C@H](Cc1ccccc1)NC(=O)[C@H](CC(N)=O)NC(=O)c1ccc2ccccc2n1`, 45.8%; in that of `CCCC(CCC)C(=O)O`, 4.6%.
As for `O=C1CN(/N=C/c2ccc([N+](=O)[O-])o2)C(=O)N1`, the figure is 26.8%; as for `COc1cc(Cc2cnc(N)nc2N)cc(OC)c1OC`, -3%; as for `COC(=O)C1=C(C)NC(C)=C(C(=O)OCCN(C)Cc2ccccc2)C1c1cccc([N+](=O)[O-])c1` (stereo unspecified), 91.4% (active).
As for `C[C@@H](C1=C(CCN(C)C)Cc2ccccc21)c1ccccn1`, the figure is 37.5%; as for `Cc1cc(-n2nc3ccc(Cl)cc3n2)c(O)c(C(C)(C)C)c1`, 29.7%.
